Screens from PubChem BioAssay.
HSF-1 act – HSF-1 activators, primary screen, NIH3T3-HGL cells, MG132 stress, luminescence, single point; activation, % at 9 µM; hit rate 1.7% among 300,000; NIH3T3-HGL HSF-1 luciferase reporter, 8 h; 100% = twice DMSO control signal;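 active = mean replicate activation of at least 50% with a set share of replicates each reaching 50%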
Wnt bcat act – Wnt/beta-catenin pathway activators, primary screen, cell-based, plate reader, single point; Wnt/beta-catenin reporter cell assay, activator; activation, % at 9.35 µM; hit rate 1.2% among 300,000; in the data active = activation above about 30%, passing the limit was not always enough
MITF act – activators of MITF-driven TRPM1 promoter reporter, primary screen, cell-based, SK-MEL-5, luciferase, single point; SK-MEL-5 TRPM1-promoter luciferase, 24 h; % of positive control, neutral wells = 0; hit rate 0.75% among 300,000; activation, % at 12.5 µM;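 active = mean activation of at least 80% with every replicate also reaching 80%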
esBAF inh – Bmi1 luciferase reporter increase in mESCs, primary screen, esBAF inhibitor project, mouse ES cells, Bmi1 luciferase knock-in, single point; 24 h; 100% = twice the neutral-well signal; reporter increase, % at 12.5 µM; hit rate 2% among 350,000; AID 602393, 2012; in the data active = activation above about 40%;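 note: a rise in the Bmi1 reporter signal indicates esBAF inhibition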
HSF1 inh – HSF1 inhibitors in luciferase reporter cells, primary screen, cell-based, NIH3T3, luminescence; hit rate 0.77% among 300,000; NIH3T3-HGL HSE-luciferase, MG132-induced, luminescence 8 h; hits give low values; activity change, negative = inhibition, % at 7.5 µM (by protocol);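 active = more than half of replicate wells show activity change below -50%, luminescence cut by over half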;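 note: luciferase reports HSF-1 transcriptional activity via heat shock element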
Each line names hits and unclear results; the compound was inactive in the other large screens; ! = not confirmed by another sample. Only some compounds are listed: those with a hit (about 3.9% of all), similar ones and a draw of the others.

Cc1cc(C=C2C(=O)NC(=S)NC2=O)c(C)n1C1CCCC1	esBAF inh 48.4
O=C(Cc1ccc(Cl)c(Cl)c1)NCC1(N2CCOCC2)CCCCC1	Wnt bcat act 44.9 (no result: esBAF inh)
COc1ccc(C2C([N+](=O)[O-])=C(N)Oc3c2c(=O)oc2ccccc32)cc1 (stereo not drawn)	none (no result: Wnt bcat act, MITF act, esBAF inh)
COC(=O)[C@@H]1[C@@H](CO)[C@@H]2Cn3c(ccc(-c4ccccc4F)c3=O)[C@H]1N2Cc1ccncc1	none (no result: HSF-1 act, Wnt bcat act, MITF act, HSF1 inh)
CCCc1[nH]nc2c1C1(C(=O)N(Cc3ccccc3)c3ccccc31)C(C(=O)OC)=C(N)O2 (stereo not drawn)	HSF-1 act 55.5 (no result: Wnt bcat act)
CCn1c(C)c(C(=O)Nc2ccc(OC)cc2)c2cc(OC)ccc21	esBAF inh 50.9
O=C(Cc1cccnc1)N1CCCCN2[C@H](CO)[C@@H](c3ccc(C#CC4CCCC4)cc3)[C@@H]2C1	none (no result: HSF-1 act, Wnt bcat act, MITF act, HSF1 inh)
COc1ccc(C(CNC(=O)Cc2ccc(Cl)c(Cl)c2)N2CCCCC2)cc1 (stereo not drawn)	none
CSc1ccc(C(=O)C2CCCN(Cc3cc4ccccc4[nH]3)C2)cc1 (stereo not drawn)	none
Cc1cccc(N=Nc2ccc(N(C)C)cc2)c1	Wnt bcat act 49.3
CC1(C)C[C@H]2C=C(C=O)[C@]3(C=O)C[C@]3(C)[C@H]2C1	HSF1 inh -75.7
COc1ccc(C2c3c(nc(C)[nH]c3=O)Oc3c2c(=O)oc2ccccc32)cc1 (stereo not drawn)	Wnt bcat act 35.5 (no result: MITF act, esBAF inh)
O=C1C(=O)N(c2ccccc2)P(=O)(N(CCCl)CCCl)N1c1ccccc1	Wnt bcat act 36.5, MITF act 99.4 (no result: HSF-1 act, HSF1 inh)
O=C(O)[C@H]1[C@H](CO)[C@H]2Cn3c(ccc(C4=CCCC4)c3=O)[C@@H]1N2C(=O)Cc1ccccn1	none (no result: HSF-1 act, Wnt bcat act, MITF act, HSF1 inh)
CCCNC(=O)c1c(N)n(Cc2ccco2)c2nc3ccccc3nc12	none (no result: Wnt bcat act, MITF act, esBAF inh)
NNCc1ccccc1	esBAF inh 49.1! (no result: HSF-1 act, HSF1 inh)
CCOC(=O)c1cc2c(cn1)[nH]c1ccccc12	esBAF inh 50.1
COC(=O)[C@@H]1[C@@H](CO)[C@@H]2Cn3c(ccc(-c4ccccc4)c3=O)[C@H]1N2CC1CCOCC1	none (no result: HSF-1 act, Wnt bcat act, MITF act, HSF1 inh)
COC(=O)[C@@H]1[C@@H](CO)[C@@H]2Cn3c(ccc(-c4cccc(OC)c4)c3=O)[C@H]1N2C(=O)c1cnccn1	none (no result: HSF-1 act, Wnt bcat act, MITF act, HSF1 inh)
O=C(Cc1ccccn1)N1CCCCN2[C@H](C1)[C@@H](c1ccc(-c3ccccc3F)cc1)[C@@H]2CO	none (no result: HSF-1 act, Wnt bcat act, MITF act, HSF1 inh)
CC(=O)c1c(C)n(CC2CCCO2)c2ccc(O)cc12 (stereo not drawn)	HSF-1 act 69.9
CN1CCN(c2ccc3c(c2)S(=O)(=O)c2ccccc2C3=O)CC1	MITF act 92.9
COC(=O)[C@H]1[C@H](CO)[C@H]2Cn3c(ccc(/C=C/c4ccccc4)c3=O)[C@@H]1N2C(=O)C1CC1	none (no result: HSF-1 act, Wnt bcat act, MITF act, HSF1 inh)
CCOC(=O)C(O)(c1ccc(NC(=O)NC2CCCCC2)cc1)C(F)(F)F (stereo not drawn)	esBAF inh 45.6
COc1cccc(C2C([N+](=O)[O-])=C(N)Oc3c2c(=O)oc2ccccc32)c1 (stereo not drawn)	HSF-1 act 58.7 (no result: MITF act)
CC(C)CNC(=O)c1c(N)n(Cc2ccco2)c2nc3ccccc3nc12	HSF-1 act 55.7 (no result: Wnt bcat act, esBAF inh)
N#Cc1cccc(-c2ccc([C@H]3[C@H]4CN(C(=O)Cc5cccnc5)CCCCN4[C@H]3CO)cc2)c1	none (no result: HSF-1 act, Wnt bcat act, MITF act, HSF1 inh)
CN1CCN(c2cccc3c2C(=O)c2ccccc2C3=O)CC1	none (no result: esBAF inh)
CC=Cc1ccc2n(c1=O)C[C@@H]1[C@@H](CO)[C@H](C(=O)OC)[C@H]2N1S(=O)(=O)c1cccc(C)c1 (mixture of isomers)	none (no result: HSF-1 act, Wnt bcat act, MITF act, HSF1 inh)
CCc1ccc(N2C(=O)NC(=O)/C(=C\c3cccn3CCOc3ccc(C(C)C)cc3)C2=O)cc1	Wnt bcat act 34.1 (no result: esBAF inh)
CNc1cc(Cl)c2nonc2c1[N+](=O)[O-]	HSF-1 act 168.4 (no result: esBAF inh)
COCCNC(=O)c1c(NC(=O)c2ccc(Br)o2)n(Cc2ccccc2)c2nc3ccccc3nc12	HSF-1 act 65.9
Cc1ccc2c(c1)N(C(=O)CCC(=O)N1CCC3(CC1)OCCO3)CCO2	HSF1 inh -50.9
O=C(O)[C@@H]1[C@@H](CO)[C@@H]2Cn3c(ccc(-c4cncnc4)c3=O)[C@H]1N2C(=O)NC1CCCC1	none (no result: HSF-1 act, Wnt bcat act, MITF act, HSF1 inh)
CC=Cc1ccc2n(c1=O)C[C@H]1[C@H](CO)[C@@H](C(=O)OC)[C@@H]2N1CC1CCOCC1 (mixture of isomers)	none (no result: HSF-1 act, Wnt bcat act, MITF act, HSF1 inh)
CN(C)c1ccc(/C=C/C=C2/C(=O)NC(=O)N(c3ccccc3)C2=O)cc1	HSF-1 act 119.0 (no result: esBAF inh)
Cc1cc(C=C2C(=O)N(C)C(=S)N(C)C2=O)c(C)n1C1CCCCC1	none (no result: Wnt bcat act, esBAF inh)
COC(=O)[C@@H]1[C@@H](CO)[C@@H]2Cn3c(cccc3=O)[C@H]1N2C(=O)C1CCCC1	none (no result: HSF-1 act, Wnt bcat act, MITF act, HSF1 inh)
CSc1ccc(C(=O)C2CCCN(Cc3cccnc3)C2)cc1 (stereo not drawn)	HSF-1 act 104.1
CC(C)(CN)CC(=O)O	HSF-1 act 82.7
CC(C)NC(=O)N1[C@@H]2c3ccc(-c4cccc(C(=O)N(C)C)c4)c(=O)n3C[C@H]1[C@H](CO)[C@H]2C(=O)O	none (no result: HSF-1 act, Wnt bcat act, MITF act, HSF1 inh)
c1ccc(Nc2ccc(Nc3ccccc3)cc2)cc1	MITF act 86.3 (no result: HSF-1 act, HSF1 inh)
CCOC(=O)C(O)(c1ccc(NC(=O)c2ccc(Cl)c(Cl)c2)cc1)C(F)(F)F (stereo not drawn)	none (no result: MITF act)
O=C(CF)NC(NC(=S)Nc1ccccc1O)C(Cl)(Cl)Cl (stereo not drawn)	HSF-1 act 53.9
COC(=O)[C@H]1[C@H](CO)[C@H]2Cn3c(ccc(-c4ccncc4)c3=O)[C@@H]1N2CCc1ccccc1	none (no result: HSF-1 act, Wnt bcat act, MITF act, HSF1 inh)
O=C(Cc1ccncc1)N1CCCCN2[C@@H](CO)[C@@H](c3ccc(C#Cc4ccccc4F)cc3)[C@@H]2C1	none (no result: HSF-1 act, Wnt bcat act, MITF act, HSF1 inh)
COc1cc2c(cc1OC)CN(c1ccc([N+](=O)[O-])c(C(F)(F)F)c1)CC2	HSF-1 act 121.2 (no result: esBAF inh)
COCCCNC(=O)c1c(N)n(Cc2ccco2)c2nc3ccccc3nc12	HSF-1 act 114.9 (no result: MITF act, esBAF inh)
CC=Cc1ccc2n(c1=O)C[C@H]1[C@H](CO)[C@@H](C(=O)OC)[C@@H]2N1C(=O)CC1CC1 (mixture of isomers)	none (no result: HSF-1 act, Wnt bcat act, MITF act, HSF1 inh)
COC(=O)[C@H]1[C@H](CO)[C@H]2Cn3c(ccc(-c4ccccc4F)c3=O)[C@@H]1N2Cc1ccncc1	none (no result: HSF-1 act, Wnt bcat act, MITF act, HSF1 inh)
N#Cc1ccc(-c2ccc([C@@H]3[C@H]4CN(C(=O)Cc5ccccc5)CCCCN4[C@H]3CO)cc2)cc1	none (no result: HSF-1 act, Wnt bcat act, MITF act, HSF1 inh)
CN(C)c1ccccc1	none (no result: HSF-1 act, MITF act, HSF1 inh)
COc1ccccc1CCNC(=O)CCC(=O)N1CC2C[C@@H](C1)Cn1c2cccc1=O	esBAF inh 46.5
COc1ccc(Oc2cc(NC(=O)c3nn(C)cc3[N+](=O)[O-])cc([N+](=O)[O-])c2)cc1	HSF1 inh -53.8
